# NLRP3 yeast inh: NALP3 inhibition in yeast; inhibition, % at 10 µM; Yeast reconstituted NLRP3/ASC/caspase-1, beta-gal luminescence, 24 h; 330,000 tested, 0.39% active;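 active means inhibition of 50% or more; inactive means inhibition below 50%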;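 further: plate controls were induced DMSO wells for no effect and uninduced yeast grown without galactose for full effect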
# CHT allo act: allosteric activators of human choline transporter CHT | CHT-expressing cells, membrane potential dye, choline EC20; stronger effect = higher value; LV-AA mutant CHT in HEK293 cells | B-score at 10 µM | 310,000 tested, 0.49% active;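 active means initial fluorescence not abnormally high and integrated response B-score, plate-corrected, over 3 SD above library mean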
# Target sequence (Q9GZV3 whole entry, looked up): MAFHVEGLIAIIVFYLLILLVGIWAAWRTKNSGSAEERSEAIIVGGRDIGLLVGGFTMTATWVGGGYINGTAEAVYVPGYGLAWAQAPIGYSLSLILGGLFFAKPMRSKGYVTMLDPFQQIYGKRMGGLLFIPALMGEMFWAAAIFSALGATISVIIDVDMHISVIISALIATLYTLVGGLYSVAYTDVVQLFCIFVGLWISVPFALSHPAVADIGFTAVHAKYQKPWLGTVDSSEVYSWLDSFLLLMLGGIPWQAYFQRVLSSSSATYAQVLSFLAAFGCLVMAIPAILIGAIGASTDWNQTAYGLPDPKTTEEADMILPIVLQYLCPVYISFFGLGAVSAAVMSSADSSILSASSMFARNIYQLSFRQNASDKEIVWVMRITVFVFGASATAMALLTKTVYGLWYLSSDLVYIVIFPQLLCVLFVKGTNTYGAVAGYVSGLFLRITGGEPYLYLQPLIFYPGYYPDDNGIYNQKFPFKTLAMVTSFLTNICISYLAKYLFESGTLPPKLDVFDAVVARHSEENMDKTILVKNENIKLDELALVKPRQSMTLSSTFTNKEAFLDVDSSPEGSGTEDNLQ
# A1 inh: inhibitors of the anti-apoptotic protein A1, read as caspase activation; 330,000 tested, 0.066% active; caspase activation, % (concentration not given with the values); MEF A1-2A-BIM cells, Caspase-Glo 3/7 luminescence, 3 h; percent of clofoctol response, vehicle zero;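 active means over half of replicate activation scores above 10%, or exactly half above 10 with the replicate mean above 10; inconclusive means replicate mean below 10 yet half the replicates above 10; inactive means over half of replicates below 10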
# SUMO Mot1 rescue: SUMOylation pathway inhibition by Mot1-301 growth rescue. 320,000 tested, 1% active. growth rescue, % at 18.8 µM. AID 2716. S. cerevisiae Mot1-301 growth rescue, ATP luminescence, 38.5C; percent above DMSO median, 100 means doubled;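 active means every valid replicate shows activation above 250% relative to neutral control wells; inactive means the rest, any valid replicate at or below 250%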;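 further: OY570 slx delta 5 strain wells were the positive control but not used for scaling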
# CHT inh: inhibitors of human choline transporter CHT; CHT-expressing cells, membrane potential dye, choline response; stronger effect = lower value; B-score at 10 µM; 310,000 tested, 0.86% active;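 active means B-score over 3 SD under the library average, and starting fluorescence ratio not unusually high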;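 further: choline stimulus applied at its EC90 after an EC20 pre-addition; B-score computed on integrated fluorescence ratio after choline addition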
# NALP1 inh: inhibitors of NALP1 inflammasome in yeast. S. cerevisiae NALP1/ASC/caspase-1 growth, X-gal OD620, 72 h. inhibition, % at 10 µM. 280,000 tested, 0.61% active; in the data active means inhibition mostly above about 24%, no sharp cut-off; inactive means mostly below about 32%
# * marks the source's active call; other numbers are inactive results; i = inactive; ? = inconclusive; / = no result shown; ! = a repeat was not active. Compounds with a hit are over-represented: about 3% of the library has one in this group of screens.
SMILES,NLRP3 yeast inh,CHT allo act,A1 inh,SUMO Mot1 rescue,CHT inh,NALP1 inh
OCC1(Cc2ccccc2)CCCN(Cc2cn[nH]c2-c2ccccc2)C1 (centres undefined),-4,i,1,279,i,8
COc1ccccc1-n1c(=O)oc2ccc(Cl)cc2c1=O,30,i,-8,-5,-8.5*,0
O=c1c2ccccc2sn1-c1cc(S(=O)(=O)N2CCOCC2)ccc1N1CCOCC1,13,i,-2,1,i,30*
CC(C)(C)OC(=O)N[C@H](/C=C/c1ccccc1)C(=O)OC(C)(C)C,18,/,1,-11,/,/
O=C(CSc1nc2ccccc2o1)Nc1ccc(N2CCOCC2)cc1,16,i,1,5,i,28*
Cc1ccc([C@H]2C(C(=O)O)=C[C@@H](C(C)(C)C)N2S(=O)(=O)c2ccc(C)cc2)cc1,-1,/,-1,24,/,/
CN(C1=C(N2CCCCC2)C(=O)c2ccccc2C1=O)c1ccccc1,12,i,-1,-10,-5.8*,0
CCCC[n+]1c2ccccc2cc2ccccc21,42,i,0,19,i,33
Cc1ccnc(NC(=O)CCC(=O)N(CC(=O)NCCc2ccccc2)c2ccccc2F)c1,-3,i,0,17,i,4
COCCN(C(=O)CSc1n[nH]c(-c2ccccc2)n1)c1c(N)n(CC(C)C)c(=O)[nH]c1=O,6,i,1,-1,i,/
Cc1cnc(NC(=O)c2nn(C)cc2[N+](=O)[O-])s1,3,/,/,/,/,16
CNCCCC12CCC(c3ccccc31)c1ccccc12,36,i,0,-7,i,29*!
C[C@H](CO)N1C[C@H](C)[C@@H](CN(C)S(=O)(=O)c2cccs2)Oc2c(NS(=O)(=O)c3ccccc3)cccc2C1=O,12,/,0,7,/,/
COc1ccc(Cc2c3cc(OC)c(OC)cc3cc[n+]2C)cc1OC,0,12*,-1,15,i,8
COc1ccccc1CNC(=O)c1c(N)n(CCCN2CCOCC2)c2nc3ccccc3nc12,/,/,/,/,/,12
COc1ccccc1NC(=O)C1CCCN(S(=O)(=O)c2c(C)noc2C)C1 (centres undefined),12,i,0,-2,i,4
CS(=O)(=O)c1nc(-c2ccco2)cc(C(F)(F)F)n1,37,i,?,29,i,61*
Cc1cc(S(=O)(=O)Nc2ccc(C(=O)NCC(c3ccccc3)N(C)C)cc2)ccc1F (centres undefined),8,i,0,-13,i,29*
N/C(Cc1ccc(Cl)c(Cl)c1)=N\OC(=O)c1cccs1,22,i,0,324*,i,22
O=C(O)CN1C(=O)/C(=C\c2cc([N+](=O)[O-])ccc2OCc2ccccc2Cl)SC1=S,6,i,0,-15,-6.2*,3
COc1ccc(Nc2nc(-c3ccncc3)nc3ccccc23)cc1,11,i,-1,-4,i,37*
COc1cc(C(=O)Nn2c(C)nc3ccccc3c2=O)cc(OC)c1OC,-3,i,1,-17,i,2
CCCCCOc1ccc(Br)cc1CSC(=N)N,/,/,/,/,/,52*
CCCC(C)c1nnc(NC(=O)C2CCCO2)s1 (centres undefined),24,i,-1,-13,i,33*
O=C(Nc1ccc(F)cc1F)c1ccc2ncsc2c1,20,i,-6,335*,i,22
SMILES,NLRP3 yeast inh,CHT allo act,A1 inh,SUMO Mot1 rescue,CHT inh,NALP1 inh
O=C(CCSCc1ccccc1Cl)NC1CCCCC1,24,i,0,2,i,0
CC[n+]1ccc2cc(OC)c(OC)cc2c1Cc1ccc(OC)c(OC)c1,11,6.3*,0,-4,i,1
N#CC1(NC(=O)CSc2nnc3n2CCCCC3)CCCCC1,13,/,1,-17,/,/
Cc1ccc(N(C)S(=O)(=O)c2ccc(-c3cnc(C4CC4)o3)cc2)cc1,0,6.4*,3,1,i,6
CCn1c(Oc2ccc(F)cc2)nc2c1c(=O)n(C)c(=O)n2C,10,i,0,132,i,13
Cc1cc(OCC(=O)C(C)(C)C)c2c(-c3ccccc3)cc(=O)oc2c1,34,i,0,297*,i,16
COc1cccc(C(=O)Nc2ccc(C(F)(F)F)n(C)c2=O)c1,18,i,-7,84,i,27
